Article PMC7862700, “An all-to-all approach to the identification of sequence-specific readers for epigenetic DNA modifications on cytosine”

Tests used:
Assay in all cases: DAPPL (digital affinity profiling via proximity ligation, sequencing); 10 mM Tris-HCl pH 7.5, 50 mM NaCl, 1 mM DTT, 4% glycerol, room temperature, 30 min; GST-TFs on glutathione beads, 16-mer random dsDNA library, 0.1% formaldehyde crosslink after washing; high values mean tight binding
[1] = molecular target: T1, FLI1 (Homo sapiens, UniProt Q01543 1-452); details: protein: recombinant; tags: N-terminal GST; dsDNA, one strand shown
T1 sequence: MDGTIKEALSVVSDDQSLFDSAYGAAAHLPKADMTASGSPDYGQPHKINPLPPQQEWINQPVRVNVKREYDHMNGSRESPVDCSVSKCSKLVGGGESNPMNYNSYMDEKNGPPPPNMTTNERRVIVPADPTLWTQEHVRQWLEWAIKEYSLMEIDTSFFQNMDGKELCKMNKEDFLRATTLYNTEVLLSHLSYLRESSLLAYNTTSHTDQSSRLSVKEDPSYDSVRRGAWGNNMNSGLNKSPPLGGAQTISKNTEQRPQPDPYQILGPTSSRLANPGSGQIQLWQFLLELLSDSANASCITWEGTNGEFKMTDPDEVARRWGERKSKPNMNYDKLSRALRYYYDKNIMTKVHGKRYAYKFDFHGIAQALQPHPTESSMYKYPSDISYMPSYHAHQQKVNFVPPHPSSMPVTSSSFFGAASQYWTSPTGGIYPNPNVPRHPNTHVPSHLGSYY
Outline: (§1)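 Binding signal is given per hexamer as its read frequency for a factor divided by its frequency in the tag-only sample. GST-fused human transcription factors were expressed in yeast, captured on glutathione beads, barcoded with DNA and pooled with that sample, then incubated with 200 nmole of a 16-mer random double-stranded DNA library in Tris/NaCl/DTT/glycerol buffer for 30 min at room temperature. The pools were then washed, crosslinked, proximity-ligated, amplified by PCR and sequenced on an Illumina NextSeq500.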

[2] = molecular target: T2, ELK1 (Homo sapiens, UniProt P19419 1-428); details: protein: recombinant; tags: N-terminal GST; dsDNA, one strand shown
T2 sequence: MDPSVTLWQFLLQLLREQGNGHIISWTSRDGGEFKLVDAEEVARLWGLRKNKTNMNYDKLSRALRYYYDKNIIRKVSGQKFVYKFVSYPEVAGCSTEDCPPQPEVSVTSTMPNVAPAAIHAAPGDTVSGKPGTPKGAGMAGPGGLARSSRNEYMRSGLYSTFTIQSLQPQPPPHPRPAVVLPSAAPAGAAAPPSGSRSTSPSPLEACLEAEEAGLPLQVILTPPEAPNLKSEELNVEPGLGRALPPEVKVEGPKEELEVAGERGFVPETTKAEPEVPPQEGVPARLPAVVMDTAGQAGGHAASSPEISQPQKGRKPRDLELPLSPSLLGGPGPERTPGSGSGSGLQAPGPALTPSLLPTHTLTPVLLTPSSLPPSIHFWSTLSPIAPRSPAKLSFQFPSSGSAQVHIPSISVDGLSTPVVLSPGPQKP
Outline: as §1

[3] = molecular target: T3, GABPA (Homo sapiens, UniProt Q06546 1-454); details: protein: recombinant; tags: N-terminal GST; dsDNA, one strand shown
T3 sequence: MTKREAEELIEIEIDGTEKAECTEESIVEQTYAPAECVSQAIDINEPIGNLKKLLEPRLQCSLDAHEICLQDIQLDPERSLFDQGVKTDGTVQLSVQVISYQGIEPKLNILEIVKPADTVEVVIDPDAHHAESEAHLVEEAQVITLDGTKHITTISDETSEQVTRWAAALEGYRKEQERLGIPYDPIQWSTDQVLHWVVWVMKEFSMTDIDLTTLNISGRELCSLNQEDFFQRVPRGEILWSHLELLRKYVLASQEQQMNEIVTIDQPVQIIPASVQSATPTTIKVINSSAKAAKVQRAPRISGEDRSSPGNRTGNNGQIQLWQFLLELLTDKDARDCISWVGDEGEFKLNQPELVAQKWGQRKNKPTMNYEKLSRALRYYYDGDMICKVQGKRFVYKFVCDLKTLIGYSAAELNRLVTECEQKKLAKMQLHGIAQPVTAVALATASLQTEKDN
Outline: as §1

[4] = molecular target: T4, ERG (Homo sapiens, UniProt P11308 1-479); details: protein: recombinant; tags: N-terminal GST; dsDNA, one strand shown
T4 sequence: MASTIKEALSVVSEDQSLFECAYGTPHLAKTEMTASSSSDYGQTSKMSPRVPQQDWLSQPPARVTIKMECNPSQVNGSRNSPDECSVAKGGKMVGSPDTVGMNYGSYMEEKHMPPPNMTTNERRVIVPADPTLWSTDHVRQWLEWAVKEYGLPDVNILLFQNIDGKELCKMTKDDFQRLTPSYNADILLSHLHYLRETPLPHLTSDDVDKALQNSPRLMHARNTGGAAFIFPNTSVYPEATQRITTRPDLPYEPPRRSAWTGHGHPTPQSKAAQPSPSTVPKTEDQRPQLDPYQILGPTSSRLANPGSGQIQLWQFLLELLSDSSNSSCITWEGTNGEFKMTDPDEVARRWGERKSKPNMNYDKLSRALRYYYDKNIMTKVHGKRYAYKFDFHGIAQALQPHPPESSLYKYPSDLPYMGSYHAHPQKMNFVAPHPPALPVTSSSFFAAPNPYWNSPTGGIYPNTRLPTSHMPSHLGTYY
Outline: as §1

[5] = molecular target: ELF1 (Homo sapiens, UniProt P32519 1-619); details: protein: recombinant; tags: N-terminal GST; dsDNA, one strand shown
ELF1, sequence (P32519 whole entry): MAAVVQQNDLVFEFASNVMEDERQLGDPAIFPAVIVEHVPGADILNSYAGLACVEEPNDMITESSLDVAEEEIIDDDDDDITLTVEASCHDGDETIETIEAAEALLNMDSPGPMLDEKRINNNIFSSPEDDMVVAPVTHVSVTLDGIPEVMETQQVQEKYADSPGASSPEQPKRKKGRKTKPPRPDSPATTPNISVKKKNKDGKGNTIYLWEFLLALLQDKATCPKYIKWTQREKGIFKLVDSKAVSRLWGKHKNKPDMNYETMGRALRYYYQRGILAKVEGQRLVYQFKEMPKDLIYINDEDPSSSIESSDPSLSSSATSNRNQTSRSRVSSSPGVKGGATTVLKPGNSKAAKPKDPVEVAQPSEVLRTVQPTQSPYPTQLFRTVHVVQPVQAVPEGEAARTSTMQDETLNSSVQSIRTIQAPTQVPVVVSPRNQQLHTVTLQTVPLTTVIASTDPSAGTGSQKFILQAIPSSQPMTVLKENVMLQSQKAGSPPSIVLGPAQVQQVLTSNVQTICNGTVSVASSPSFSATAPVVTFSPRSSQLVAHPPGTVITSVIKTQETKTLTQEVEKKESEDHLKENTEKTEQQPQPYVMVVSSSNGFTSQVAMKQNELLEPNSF
Outline: as §1

[6] = molecular target: T5, EHF (Homo sapiens, UniProt Q9NZC4 1-300); details: protein: recombinant; tags: N-terminal GST; dsDNA, one strand shown
T5 sequence: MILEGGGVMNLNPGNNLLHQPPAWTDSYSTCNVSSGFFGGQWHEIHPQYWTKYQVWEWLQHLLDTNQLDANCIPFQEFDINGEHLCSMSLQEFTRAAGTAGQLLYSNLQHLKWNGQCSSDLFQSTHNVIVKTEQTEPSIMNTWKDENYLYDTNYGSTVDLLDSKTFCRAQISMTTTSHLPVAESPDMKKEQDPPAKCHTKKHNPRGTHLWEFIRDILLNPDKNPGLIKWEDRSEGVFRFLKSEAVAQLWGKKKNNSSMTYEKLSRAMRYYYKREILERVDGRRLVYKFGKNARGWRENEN
Outline: as §1

[7] = molecular target: SPI1 (Homo sapiens, UniProt P17947 1-270); details: protein: recombinant; tags: N-terminal GST; dsDNA, one strand shown
Outline: as §1

[8] = molecular target: SPIB (Homo sapiens, UniProt Q01892 1-262); details: protein: recombinant; tags: N-terminal GST; dsDNA, one strand shown
SPIB, sequence (Q01892 whole entry): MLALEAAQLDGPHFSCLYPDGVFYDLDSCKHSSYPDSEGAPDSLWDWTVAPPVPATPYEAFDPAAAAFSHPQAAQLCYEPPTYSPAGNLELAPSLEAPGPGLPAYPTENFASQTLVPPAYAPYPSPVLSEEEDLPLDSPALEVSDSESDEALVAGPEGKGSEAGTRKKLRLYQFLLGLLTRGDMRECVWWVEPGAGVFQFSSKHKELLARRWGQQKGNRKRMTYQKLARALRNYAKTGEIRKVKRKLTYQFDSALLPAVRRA
Outline: as §1

[9] = molecular target: T6, ELK3 (Homo sapiens, UniProt P41970 1-407); details: protein: recombinant; tags: N-terminal GST; dsDNA, one strand shown
T6 sequence: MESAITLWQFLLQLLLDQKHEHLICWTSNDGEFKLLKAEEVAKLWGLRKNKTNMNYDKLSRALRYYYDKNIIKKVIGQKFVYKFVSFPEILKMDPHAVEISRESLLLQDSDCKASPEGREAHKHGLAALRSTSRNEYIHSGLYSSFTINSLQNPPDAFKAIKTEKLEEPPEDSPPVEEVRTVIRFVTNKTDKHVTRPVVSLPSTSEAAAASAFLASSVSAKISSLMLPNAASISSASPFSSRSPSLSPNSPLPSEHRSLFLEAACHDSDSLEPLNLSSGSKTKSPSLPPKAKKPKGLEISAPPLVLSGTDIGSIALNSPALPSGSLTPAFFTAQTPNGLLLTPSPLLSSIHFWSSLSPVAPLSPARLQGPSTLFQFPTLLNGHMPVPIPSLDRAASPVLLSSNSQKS
Outline: as §1

[10] = molecular target: T7, FEV (Homo sapiens, UniProt Q99581 1-238); details: protein: recombinant; tags: N-terminal GST; dsDNA, one strand shown
T7 sequence: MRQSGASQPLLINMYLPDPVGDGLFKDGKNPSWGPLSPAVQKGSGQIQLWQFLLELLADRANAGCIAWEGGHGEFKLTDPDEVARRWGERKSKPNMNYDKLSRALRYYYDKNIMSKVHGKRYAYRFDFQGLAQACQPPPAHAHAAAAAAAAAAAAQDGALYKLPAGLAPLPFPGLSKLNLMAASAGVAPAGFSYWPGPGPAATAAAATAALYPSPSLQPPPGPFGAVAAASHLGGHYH
Outline: as §1

[11] = molecular target: ETV5 (Homo sapiens, UniProt P41161 1-510); details: protein: recombinant; tags: N-terminal GST; dsDNA, one strand shown
ETV5, sequence (P41161 whole entry): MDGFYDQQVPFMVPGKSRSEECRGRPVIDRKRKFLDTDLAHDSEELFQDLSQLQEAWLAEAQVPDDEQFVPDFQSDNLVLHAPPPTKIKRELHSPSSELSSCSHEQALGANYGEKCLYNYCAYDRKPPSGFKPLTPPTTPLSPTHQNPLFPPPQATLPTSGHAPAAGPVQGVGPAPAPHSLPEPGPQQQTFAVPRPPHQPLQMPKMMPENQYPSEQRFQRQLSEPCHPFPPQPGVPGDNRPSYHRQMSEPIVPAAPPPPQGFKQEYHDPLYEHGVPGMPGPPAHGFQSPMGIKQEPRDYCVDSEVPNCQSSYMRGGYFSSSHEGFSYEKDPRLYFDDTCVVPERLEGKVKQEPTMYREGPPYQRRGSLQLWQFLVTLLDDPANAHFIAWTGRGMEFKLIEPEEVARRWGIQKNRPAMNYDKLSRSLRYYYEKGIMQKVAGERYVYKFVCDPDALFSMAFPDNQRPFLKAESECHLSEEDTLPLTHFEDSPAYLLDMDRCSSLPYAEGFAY
Outline: as §1

[12] = molecular target: HSF1 (Homo sapiens, UniProt Q00613 1-529); details: protein: recombinant; tags: N-terminal GST; chain copies: 3; dsDNA, one strand shown
HSF1, sequence (Q00613 whole entry): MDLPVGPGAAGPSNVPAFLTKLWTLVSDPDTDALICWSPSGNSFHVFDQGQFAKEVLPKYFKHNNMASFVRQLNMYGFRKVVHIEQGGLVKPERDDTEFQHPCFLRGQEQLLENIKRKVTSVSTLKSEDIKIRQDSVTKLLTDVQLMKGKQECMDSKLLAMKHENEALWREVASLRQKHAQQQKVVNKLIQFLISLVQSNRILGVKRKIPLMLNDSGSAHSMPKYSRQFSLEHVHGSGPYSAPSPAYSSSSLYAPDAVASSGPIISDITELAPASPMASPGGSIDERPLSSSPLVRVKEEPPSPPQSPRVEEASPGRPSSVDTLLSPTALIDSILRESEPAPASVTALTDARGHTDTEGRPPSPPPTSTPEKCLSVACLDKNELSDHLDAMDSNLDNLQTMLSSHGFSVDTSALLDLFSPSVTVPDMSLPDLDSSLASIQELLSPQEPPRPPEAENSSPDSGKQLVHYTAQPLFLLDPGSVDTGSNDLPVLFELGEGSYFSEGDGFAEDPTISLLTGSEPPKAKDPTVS
Outline: as §1

[13] = molecular target: T8, SPIC (Homo sapiens, UniProt Q8N5J4 1-248); details: protein: recombinant; tags: N-terminal GST; dsDNA, one strand shown
T8 sequence: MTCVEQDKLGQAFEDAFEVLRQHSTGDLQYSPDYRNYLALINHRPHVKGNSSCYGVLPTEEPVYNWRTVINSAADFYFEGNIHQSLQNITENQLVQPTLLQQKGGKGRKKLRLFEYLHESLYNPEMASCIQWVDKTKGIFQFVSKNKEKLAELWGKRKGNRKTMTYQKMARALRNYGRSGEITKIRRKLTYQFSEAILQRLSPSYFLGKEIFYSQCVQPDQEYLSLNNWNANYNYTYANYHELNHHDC
Outline: as §1

[14] = molecular target: ELF4 (Homo sapiens, UniProt Q99607 1-663); details: protein: recombinant; tags: N-terminal GST; dsDNA, one strand shown
ELF4, sequence (Q99607 whole entry): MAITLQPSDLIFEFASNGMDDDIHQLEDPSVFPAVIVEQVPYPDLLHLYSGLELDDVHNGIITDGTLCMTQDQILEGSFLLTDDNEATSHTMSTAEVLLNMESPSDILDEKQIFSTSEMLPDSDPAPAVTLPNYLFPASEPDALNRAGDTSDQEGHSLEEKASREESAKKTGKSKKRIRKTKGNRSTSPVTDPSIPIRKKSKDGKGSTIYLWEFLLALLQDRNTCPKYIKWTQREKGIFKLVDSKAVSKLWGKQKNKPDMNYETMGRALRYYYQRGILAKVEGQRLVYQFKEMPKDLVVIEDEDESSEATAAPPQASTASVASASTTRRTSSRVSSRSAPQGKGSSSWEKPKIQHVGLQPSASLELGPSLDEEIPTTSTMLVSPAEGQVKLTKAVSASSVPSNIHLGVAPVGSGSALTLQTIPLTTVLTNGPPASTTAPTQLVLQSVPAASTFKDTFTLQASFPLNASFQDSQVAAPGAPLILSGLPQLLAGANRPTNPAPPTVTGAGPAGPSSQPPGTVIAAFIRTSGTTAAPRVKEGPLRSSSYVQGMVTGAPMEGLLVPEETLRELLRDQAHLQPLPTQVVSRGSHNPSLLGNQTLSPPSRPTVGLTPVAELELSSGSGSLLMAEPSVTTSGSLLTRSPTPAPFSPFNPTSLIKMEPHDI
Outline: as §1

[15] = molecular target: T9, ELK4 (Homo sapiens, UniProt P28324-2 1-405); details: protein: recombinant; tags: N-terminal GST; dsDNA, one strand shown
T9 sequence: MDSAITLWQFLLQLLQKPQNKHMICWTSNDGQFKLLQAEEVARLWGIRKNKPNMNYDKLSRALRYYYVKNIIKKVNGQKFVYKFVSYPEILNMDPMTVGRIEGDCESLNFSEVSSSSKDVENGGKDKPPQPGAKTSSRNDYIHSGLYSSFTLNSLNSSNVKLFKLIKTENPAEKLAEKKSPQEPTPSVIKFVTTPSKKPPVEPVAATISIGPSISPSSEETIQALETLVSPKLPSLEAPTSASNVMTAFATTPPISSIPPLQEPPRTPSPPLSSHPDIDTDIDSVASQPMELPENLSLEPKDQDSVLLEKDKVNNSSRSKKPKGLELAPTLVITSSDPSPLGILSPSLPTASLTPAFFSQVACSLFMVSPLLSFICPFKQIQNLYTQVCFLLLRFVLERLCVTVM
Outline: as §1

[16] = molecular target: T10, ETV2 (Homo sapiens, UniProt O00321 1-342); details: protein: recombinant; tags: N-terminal GST; dsDNA, one strand shown
T10 sequence: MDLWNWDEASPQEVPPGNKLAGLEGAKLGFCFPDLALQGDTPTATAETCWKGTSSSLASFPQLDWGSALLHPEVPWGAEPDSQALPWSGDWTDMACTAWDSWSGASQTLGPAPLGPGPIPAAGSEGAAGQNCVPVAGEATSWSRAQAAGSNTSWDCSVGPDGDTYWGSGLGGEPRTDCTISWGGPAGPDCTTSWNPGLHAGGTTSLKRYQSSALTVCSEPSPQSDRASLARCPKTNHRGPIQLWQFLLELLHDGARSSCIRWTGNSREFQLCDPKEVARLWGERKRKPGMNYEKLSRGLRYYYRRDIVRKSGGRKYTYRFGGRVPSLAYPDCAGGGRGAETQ
Outline: as §1

[17] = molecular target: T11, ELF3 (Homo sapiens, UniProt P78545 1-371); details: protein: recombinant; tags: N-terminal GST; dsDNA, one strand shown
T11 sequence: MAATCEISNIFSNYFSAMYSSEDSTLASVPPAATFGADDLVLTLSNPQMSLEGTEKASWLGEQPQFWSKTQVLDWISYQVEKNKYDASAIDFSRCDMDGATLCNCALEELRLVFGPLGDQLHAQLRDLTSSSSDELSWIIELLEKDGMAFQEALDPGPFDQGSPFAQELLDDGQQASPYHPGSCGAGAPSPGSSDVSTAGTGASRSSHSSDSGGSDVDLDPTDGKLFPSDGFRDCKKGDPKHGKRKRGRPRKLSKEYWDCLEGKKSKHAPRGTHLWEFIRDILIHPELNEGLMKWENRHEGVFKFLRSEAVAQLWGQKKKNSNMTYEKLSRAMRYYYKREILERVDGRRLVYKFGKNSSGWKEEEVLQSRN
Outline: as §1

[18] = molecular target: CRX (Homo sapiens, UniProt O43186 1-299); details: protein: recombinant; tags: N-terminal GST; dsDNA, one strand shown
CRX, sequence (O43186 whole entry): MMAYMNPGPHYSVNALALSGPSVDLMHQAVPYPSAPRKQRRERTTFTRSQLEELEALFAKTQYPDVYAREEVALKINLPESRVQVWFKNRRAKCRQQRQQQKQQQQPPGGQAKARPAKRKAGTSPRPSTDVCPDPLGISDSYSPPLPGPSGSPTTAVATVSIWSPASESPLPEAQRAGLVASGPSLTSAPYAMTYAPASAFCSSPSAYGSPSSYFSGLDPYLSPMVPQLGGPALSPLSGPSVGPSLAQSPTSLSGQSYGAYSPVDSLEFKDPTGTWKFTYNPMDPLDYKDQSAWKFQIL
Outline: as §1

[19] = molecular target: ETV1 (Homo sapiens, UniProt P50549 1-477); details: protein: recombinant; tags: N-terminal GST; dsDNA, one strand shown
ETV1, sequence (P50549 whole entry): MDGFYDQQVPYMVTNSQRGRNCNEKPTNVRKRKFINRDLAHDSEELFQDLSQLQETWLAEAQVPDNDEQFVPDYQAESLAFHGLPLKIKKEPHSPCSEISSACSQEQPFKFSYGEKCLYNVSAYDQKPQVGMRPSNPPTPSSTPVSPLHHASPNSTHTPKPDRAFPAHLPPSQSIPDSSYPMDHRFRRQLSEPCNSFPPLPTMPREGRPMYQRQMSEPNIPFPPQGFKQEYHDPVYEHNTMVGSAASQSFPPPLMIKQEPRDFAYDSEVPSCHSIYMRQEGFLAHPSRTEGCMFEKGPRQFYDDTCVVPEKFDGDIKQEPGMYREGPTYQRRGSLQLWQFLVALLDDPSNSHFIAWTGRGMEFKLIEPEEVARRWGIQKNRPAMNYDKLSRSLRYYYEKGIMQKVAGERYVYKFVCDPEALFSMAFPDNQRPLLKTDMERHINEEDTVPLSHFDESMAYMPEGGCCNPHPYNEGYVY
Outline: as §1

TGCTGG
binding signal [1]: 1.08 fold enrichment (6-mer frequency, TF over GST control) | binding signal [2]: 1.09 fold enrichment (6-mer frequency, TF over GST control) | binding signal [3]: 1.08 fold enrichment (6-mer frequency, TF over GST control) | binding signal [4]: 1.01 fold enrichment (6-mer frequency, TF over GST control) | binding signal [5]: 1.11 fold enrichment (6-mer frequency, TF over GST control) | binding signal [6]: 1.11 fold enrichment (6-mer frequency, TF over GST control) | binding signal [7]: 1.19 fold enrichment (6-mer frequency, TF over GST control) | binding signal [8]: 1.1 fold enrichment (6-mer frequency, TF over GST control) | binding signal [9]: 1.14 fold enrichment (6-mer frequency, TF over GST control) | binding signal [10]: 1.09 fold enrichment (6-mer frequency, TF over GST control) | binding signal [11]: 1.04 fold enrichment (6-mer frequency, TF over GST control) | binding signal [12]: 1.43 fold enrichment (6-mer frequency, TF over GST control) | binding signal [13]: 1.06 fold enrichment (6-mer frequency, TF over GST control) | binding signal [14]: 1.12 fold enrichment (6-mer frequency, TF over GST control) | binding signal [15]: 1.27 fold enrichment (6-mer frequency, TF over GST control) | binding signal [16]: 1.22 fold enrichment (6-mer frequency, TF over GST control) | binding signal [17]: 1.02 fold enrichment (6-mer frequency, TF over GST control) | binding signal [18]: 1.03 fold enrichment (6-mer frequency, TF over GST control) | binding signal [19]: 1.08 fold enrichment (6-mer frequency, TF over GST control)
